About 10,000 (3%) of roughly 330,000 compounds were called active. Shown is part of a subset that was picked to be rich in actives. Unmarked numbers belong to inactive results.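 Rule for the calls: active = inhibition of at least 50% at 8 µM in the primary screen; inactive = the rest.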
The molecules below were run against Protein Mdm4 (Homo sapiens) + E3 ubiquitin-protein ligase Mdm2 (Homo sapiens) (UniProt O15151+Q00987) (assay: inhibitors of human Mdm2-MdmX association, primary screen, cell-based, luminescence, split luciferase, SaOS-2, uHTS (AID 485346)). Settings: SaOS-2 split-luciferase Mdm2/MdmX complementation, at 8 µM, hits give high values.
Sequence of Protein Mdm4 (Homo sapiens) + E3 ubiquitin-protein ligase Mdm2 (Homo sapiens) (O15151 whole entry, looked up): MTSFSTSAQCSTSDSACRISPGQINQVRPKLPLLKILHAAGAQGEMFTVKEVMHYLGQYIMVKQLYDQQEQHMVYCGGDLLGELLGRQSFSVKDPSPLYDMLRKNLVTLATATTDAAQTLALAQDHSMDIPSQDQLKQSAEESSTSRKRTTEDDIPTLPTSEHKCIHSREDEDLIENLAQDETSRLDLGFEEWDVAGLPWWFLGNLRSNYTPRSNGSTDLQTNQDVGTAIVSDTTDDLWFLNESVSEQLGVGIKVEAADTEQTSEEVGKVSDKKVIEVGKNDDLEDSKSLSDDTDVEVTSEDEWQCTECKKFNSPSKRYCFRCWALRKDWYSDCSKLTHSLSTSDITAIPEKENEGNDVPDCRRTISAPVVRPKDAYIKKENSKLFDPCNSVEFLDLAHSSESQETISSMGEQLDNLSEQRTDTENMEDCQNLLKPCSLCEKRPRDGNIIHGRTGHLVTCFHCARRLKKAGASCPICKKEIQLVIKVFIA
Sequence of Protein Mdm4 (Homo sapiens) + E3 ubiquitin-protein ligase Mdm2 (Homo sapiens) (Q00987 whole entry, looked up): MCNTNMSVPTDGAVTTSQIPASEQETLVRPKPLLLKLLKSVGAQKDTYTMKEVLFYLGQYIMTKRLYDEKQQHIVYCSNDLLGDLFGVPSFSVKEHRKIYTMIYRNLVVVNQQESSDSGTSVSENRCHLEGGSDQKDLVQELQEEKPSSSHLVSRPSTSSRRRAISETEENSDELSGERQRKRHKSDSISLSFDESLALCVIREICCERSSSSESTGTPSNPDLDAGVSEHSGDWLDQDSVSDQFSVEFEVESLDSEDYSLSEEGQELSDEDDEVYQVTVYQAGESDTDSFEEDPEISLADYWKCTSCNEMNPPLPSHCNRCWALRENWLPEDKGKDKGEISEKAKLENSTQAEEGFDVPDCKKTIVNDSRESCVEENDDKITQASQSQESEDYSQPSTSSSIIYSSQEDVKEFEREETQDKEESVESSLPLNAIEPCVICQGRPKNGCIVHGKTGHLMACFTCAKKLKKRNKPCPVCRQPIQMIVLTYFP
In the case of `c1ccc2c(c1)CSc1sccc1C2=C1CCNCC1`, the inhibition was 78.5% (active).
Molecule `O=C(Nc1cc2ccccc2oc1=O)C1CCCCC1` has an inhibition of -82.7%.
`CCN(CC)S(=O)(=O)c1ccc(-c2cn3ccc(C)cc3n2)cc1` was tested, and the inhibition was -58.3%.
`CCCOc1cccc(C(=O)Nc2nnn(CCC)n2)c1` was tested, and the inhibition was -17.9%.
`CN(CC1CCCO1)S(=O)(=O)c1ccc(C(=O)Nc2ccc(F)cc2)cc1` (stereo not drawn) showed an inhibition of 14.6%.
In the case of `CCC(=O)N(CCc1ccccc1)Cc1cc2cc(C)ccc2[nH]c1=O`, the inhibition was -5.57%.
`CCS(=O)(=O)c1ccc(C(=O)NC)c(Cl)c1Cl` gave an inhibition of 13.4%.
`COc1ccc(C2CC(c3ccc([N+](=O)[O-])cc3)=NN2C(C)=O)cc1` (stereo not drawn) was tested, and the inhibition was -14%.
`Cc1oc2cc([N+](=O)[O-])c(O)c([N+](=O)[O-])c2c1C(=O)c1ccc(Br)cc1` was tested, and the inhibition was -16.1%.
`CCOC(=O)C1=CN(Cc2ccc(Br)cc2)S(=O)(=O)NC1C` (stereo not drawn) gave an inhibition of 12.1%.
In the case of `OCCNc1nc(Nc2ccc(Cl)c(Cl)c2)nc2ccccc12`, the inhibition was 80.6% (active).
`COc1ccc(-c2nc3n(c(=O)c2C#N)CCS3)c(OC)c1` showed an inhibition of 1.98%.
With `Cc1cc(C(=O)NNC(=O)c2ccccc2O)c(C)o1` the inhibition was 30%.
For `COc1ccc(C(=O)NC(=S)NNC(=O)CCc2ccccc2)cc1`, the inhibition was 58.1% (active).
`O=C(NCC1(N2CCCCC2)CCCCC1)c1ccc(NS(=O)(=O)c2ccc(F)cc2)cc1` gave an inhibition of 8.39%.
`N#C/C(=C\c1ccccc1)c1n[nH]c(Cn2cncn2)n1` gave an inhibition of -1.38%.
With `COc1cccc2sc(N(CCCN(C)C)C(=O)C(c3ccccc3)c3ccccc3)nc12` the inhibition was 92.5% (active).
Work on `COC(=O)Cc1ccc(OCC(=O)NC2CCCC2)cc1` yielded an inhibition of 8.06%.
With `CCOc1cc(/C=N/NC(=O)c2cc(-c3ccccc3)nc3ccccc23)ccc1O` the inhibition was -10.1%.
In the case of `Cc1cc(NC(=O)CCC(=O)N(CC(=O)NCC2CCCO2)c2ccccc2C)no1` (stereo not drawn), the inhibition was 11.6%.
Work on `Cc1noc(C)c1S(=O)(=O)N(C)C[C@H]1Oc2c(NC(=O)Nc3ccc4c(c3)OCO4)cccc2C(=O)N([C@H](C)CO)C[C@@H]1C` yielded an inhibition of 23.1%.
In the case of `CCCC[C@@H]1CN=C(N)N1CCc1cc(C(F)(F)F)cc(C(F)(F)F)c1`, the inhibition was 68.1% (active).
In the case of `CN(C)c1ccc(-n2cccc2/C=C2/SC(=Nc3ccc(F)cc3)NC2=O)cc1`, the inhibition was 53.3% (active).

— PubChem BioAssay AID485346 (Sanford-Burnham Center for Chemical Genomics, 2010)
